Measurements as given in PubChem BioAssay (NCATS).
Inconclusive results are not listed. A call without a number means that no potency is given here. Calls of active or inactive are those of the source. The call rests on the fitted dose curve; in most records, active means well fitted curve in the direction sought with a large enough effect; inconclusive means small, poorly fitted or top-dose-only effect, or another doubt; inactive means no such curve, though single readings can be large; an effect the other way counts as inactive or inconclusive.

Target: Guanine nucleotide-binding protein G(i) subunit alpha-1 (Homo sapiens) (UniProt P63096)
Assay: qHTS Assay for Inhibitors of RGS12 GoLoco Motif Activity (Green Fluorophore) (AID 879);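 further: negative values mean loss of peptide binding seen as reduced polarization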
Conditions: Galphai1/FITC-RGS12 GoLoco peptide, fluorescence polarization; series mostly up to 57.1 µM
In short: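 A drop in FITC polarization marked displacement of the FITC-tagged RGS12 GoLoco peptide (10 nM) from Gαi1 (50 nM). Compounds were incubated 10 min at room temperature in Tris pH 7.5 buffer containing 150 mM NaCl, 0.1 mM GDP and 0.05% NP40; unlabeled peptide titration served as control.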

Chain of Guanine nucleotide-binding protein G(i) subunit alpha-1 (Homo sapiens) (P63096 whole entry, looked up): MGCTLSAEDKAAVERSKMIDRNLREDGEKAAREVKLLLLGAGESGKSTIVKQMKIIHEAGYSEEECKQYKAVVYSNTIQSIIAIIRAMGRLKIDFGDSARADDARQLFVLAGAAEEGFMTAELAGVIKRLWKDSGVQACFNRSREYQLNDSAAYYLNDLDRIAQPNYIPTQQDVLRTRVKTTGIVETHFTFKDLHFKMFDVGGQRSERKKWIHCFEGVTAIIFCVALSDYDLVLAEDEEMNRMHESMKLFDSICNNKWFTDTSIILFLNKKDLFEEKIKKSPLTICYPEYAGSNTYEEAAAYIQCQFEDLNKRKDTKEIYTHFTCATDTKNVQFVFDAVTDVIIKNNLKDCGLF

SMILES	Potency
CC(=O)N[C@@H](Cc1c[nH]c2ccccc12)C(=O)OCc1cc(C(F)(F)F)cc(C(F)(F)F)c1	inactive
O=[N+]([O-])c1cccc2cn[nH]c12	inactive
O=C(O)c1cccnc1C(=O)O	inactive
NC(N)=NC(N)=Nc1ccccc1	inactive
CNC(=O)c1cc2c(cn1)[nH]c1ccccc12	inactive
NC/C=C\C(=O)O	inactive
NC(N)=NC(N)=Nc1cccc(Cl)c1	inactive
CCN(CC)CCOC(=O)c1cc(Cl)c(N)cc1OC	inactive
CN[C@H](CC(=O)O)C(=O)O	inactive
COc1ccc(NC(=O)c2ccc(-c3ccc(-c4noc(C)n4)cc3C)cc2)cc1N1CCN(C)CC1	inactive
CCn1c(=O)[nH]c2cc(Cl)c(Cl)cc21	inactive
CC(=O)NNC(=O)N1Cc2ccccc2Oc2ccc(Cl)cc21	inactive
CCCCCCCC/C=C\CCCCCCCC(=O)NCCc1ccc(O)c(O)c1	inactive
COCc1nc2c([nH]1)c(=O)n(C)c(=O)n2CC(C)C	inactive

Target: Cytochrome P450 2C9 (Homo sapiens) (UniProt P11712)
Assay: qHTS Assay for Inhibitors and Substrates of Cytochrome P450 2C9 (AID 883); further: nearly all actives have a fitted effect of over 60% in size; further: potency means the concentration at half of the fitted maximal effect
Conditions: recombinant CYP2C9, luciferin-H luminescence, 60 min; series mostly up to 57.1 µM
In short: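 Luminescent read-out of deoxyluciferin hydroxylation, normalized to 57uM sulphaphenazole (AC100). Reaction: 10nM enzyme, 100uM Luciferin-H (equal to KM), 25mM KPO4, 10 min compound preincubation, then 60 min with NADPH regeneration, both at 37C.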

Chain of Cytochrome P450 2C9 (Homo sapiens) (P11712 whole entry, looked up): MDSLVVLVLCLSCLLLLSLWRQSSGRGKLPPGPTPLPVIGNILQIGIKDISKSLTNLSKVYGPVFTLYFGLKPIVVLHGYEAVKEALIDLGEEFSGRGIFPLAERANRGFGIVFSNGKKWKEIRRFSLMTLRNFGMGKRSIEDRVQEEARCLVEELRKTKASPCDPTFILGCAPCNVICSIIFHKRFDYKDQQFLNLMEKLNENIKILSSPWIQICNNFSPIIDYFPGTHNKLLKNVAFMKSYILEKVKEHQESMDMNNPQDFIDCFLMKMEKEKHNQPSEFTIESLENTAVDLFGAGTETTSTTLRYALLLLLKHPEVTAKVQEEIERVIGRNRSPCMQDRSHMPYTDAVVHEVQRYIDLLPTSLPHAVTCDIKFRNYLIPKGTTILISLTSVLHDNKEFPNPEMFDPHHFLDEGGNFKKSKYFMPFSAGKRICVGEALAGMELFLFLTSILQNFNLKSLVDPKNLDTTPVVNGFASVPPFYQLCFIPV

SMILES	Potency
O=[N+]([O-])c1cccc2c(Br)[nH]nc12	inactive
Cc1nc(N=Nc2cc(S(=O)(=O)O)c3cc([N+](=O)[O-])cc(S(=O)(=O)O)c3c2)c(COP(=O)(O)O)c(C=O)c1O	inactive
O=C(O)c1ccccc1Nc1cccc(OCc2ccc3ccccc3n2)c1	31.6 µM (active)
Oc1ccc(Cn2cc[nH]c2=S)cc1	inactive
COc1cc(/C=C(\C#N)C(=O)c2ccc(O)c(O)c2)cc(I)c1O	0.501 µM (active)
O=C(O)c1cc2cc(F)ccc2[nH]1	inactive
O=S(=O)(c1cccc2c(Cl)cccc12)N1CCCNCC1	inactive
CCCc1c(-c2ccc(O)cc2)nn(-c2ccc(O)cc2)c1-c1ccc(O)cc1	3.16 µM (active)
O=c1[nH]ccc2c(O)cccc12	inactive
CCCCCCN(CCCCCC)C(=O)Cc1c(-c2ccc(F)cc2)[nH]c2ccccc12	inactive
O=c1onc2cnc3ccccc3n12	inactive
C[C@H](NC(=O)/C(C#N)=C/c1ccc(O)c(O)c1)c1ccccc1	inactive
N[C@H](C(=O)O)c1cc(O)cc(O)c1	inactive
CC[C@H](NC(=O)c1c(C)c(-c2ccccc2)nc2ccccc12)c1ccccc1	12.6 µM (active)
CNc1cc(NS(=O)(=O)c2ccc(N)cc2)nc(NC)n1	2 µM (active)
NCCS(=O)O	inactive
CCCn1c(=O)c2[nH]c(C3CCCC3)nc2n(CCC)c1=O	inactive

SMILES	Potency
CC[N+](CC)(CC)CC(=O)Nc1c(C)cccc1C	inactive
Cn1cc(C(=O)OCC2CCN(CCNS(C)(=O)=O)CC2)c2ccccc21	inactive
N#Cc1cc2nc(O)c(O)nc2cc1[N+](=O)[O-]	inactive
CC(=O)N[C@@H](Cc1c[nH]c2ccccc12)C(=O)OCc1cc(C(F)(F)F)cc(C(F)(F)F)c1	12.6 µM (active)
O=[N+]([O-])c1cccc2cn[nH]c12	inactive
O=C(O)c1cccnc1C(=O)O	inactive
NC(N)=NC(N)=Nc1ccccc1	inactive
CNC(=O)c1cc2c(cn1)[nH]c1ccccc12	inactive
NC/C=C\C(=O)O	inactive
NC(N)=NC(N)=Nc1cccc(Cl)c1	inactive
CCN(CC)CCOC(=O)c1cc(Cl)c(N)cc1OC	inactive
CN[C@H](CC(=O)O)C(=O)O	inactive
COc1ccc(NC(=O)c2ccc(-c3ccc(-c4noc(C)n4)cc3C)cc2)cc1N1CCN(C)CC1	7.94 µM (active)
CCn1c(=O)[nH]c2cc(Cl)c(Cl)cc21	inactive
CC(=O)NNC(=O)N1Cc2ccccc2Oc2ccc(Cl)cc21	inactive
CCCCCCCC/C=C\CCCCCCCC(=O)NCCc1ccc(O)c(O)c1	1.58 µM (active)
COCc1nc2c([nH]1)c(=O)n(C)c(=O)n2CC(C)C	inactive
